Inhibition data for 40 compounds are collected here from PubChem BioAssay.

Unmarked numbers belong to inactive results. No rule for the calls is given here.

The term inhibition denotes the drop in the measured response relative to a control, in per cent.

The test system of the assay is Botulinum neurotoxin type F light chain protease (Clostridium botulinum). Nature of the assay: Botulinum neurotoxin type F light chain protease inhibition, multiplex microsphere flow cytometry, validation set (AID 588459). The conditions noted are these: multiplex microsphere protease substrate cleavage assay, at 10 µM, stronger effect = higher value. A general note: A flow cytometer gives signals particle by particle.
Consider `Oc1ccccc1OCCOc1ccccc1OCCOc1ccccc1O`, for which the inhibition was 6.5%.

As to `CC(=O)OC1c2c(ccc3ccc(=O)oc23)OC(C)(C)C1OC(=O)CC(C)C` (stereo not given), the inhibition is -0.2%. With `CCOC(=O)C(Cc1cc(C(C)=O)ccc1OC(C)C)C(=O)OCC` the figure was 0.4%; with `CCCCCCC(=O)N(O)C1CC(=O)N(Cc2ccccc2)C1=O` (stereo not given), 0.4%. Under `CC(=O)OC[C@H]1O[C@@H](n2ncc(=O)[nH]c2=O)[C@H](OC(C)=O)[C@@H]1OC(C)=O` stands -0.5%; under `COc1ccc(NC(=O)C2CSC3c4ccccc4C(=O)N23)cc1` (stereo not given), -0.5%. For the compound `O=c1[nH]cnc2c1ncn2[C@@H]1O[C@H](CO)[C@@H](O)[C@H]1O`, the inhibition was 1.2%. In the case of `C=C(C)COc1ccc(-c2n[nH]c(C)c2-c2ccc(OC)cc2)c(O)c1`, the inhibition is -1.3%. For `C[C@]12CCC(=O)C=C1[C@H](O)C[C@@H]1[C@@H]2[C@@H](O)C[C@@]2(C)[C@H]1CC[C@]2(O)C(=O)CO`, the inhibition is -0.1%.

Take `CN(C)CCOC(c1ccccc1)c1ccccc1` (tested in a mixture with another compound): the inhibition is 1.8%. Under `O=C(CCC1CCCN(C(=O)c2ccsc2)C1)NCc1ccc(F)c(F)c1` (stereo not given) stands 2.2%; under `Cc1onc(-c2c(Cl)cccc2Cl)c1C(=O)NC1C(=O)N2C1SC(C)(C)C2C(=O)O` (stereo not given), 1.2%. With `Cc1nc(-c2coc3c(CN(C)C)c(O)ccc3c2=O)cs1` the figure was -2.2%. Under `Cc1oc2ccc(OC(=O)c3cccs3)cc2c1C(=O)OC(C)C` stands -0.1%; under `CCCCNc1ccc(C(=O)OCCN(C)C)cc1`, 0.2%. In the case of `COc1cc(C(=O)CCN2CCC(c3ccccc3)C2)cc(OC)c1OC` (stereo not given), the inhibition was 0.2%. Under `Cc1ncc([N+](=O)[O-])n1CC(C)O` (stereo not given) stands -0.2%. For `c1cnc2c(c1)ccc1cccnc12`, the inhibition is -1.4%.

On to `COc1ccc(C(=O)CCN2CCc3cc(OC)c(OC)cc3C2)cc1`, for which the inhibition was -2.2%.

For the compound `CC(C)CC(=O)Nc1ccc2oc(-c3ccncc3)nc2c1`, the inhibition is 1.4%. As to `CCOC(=O)c1ccccc1NC(=O)c1ccc(F)cc1`, the inhibition was -1.8%. With `O=C(Nc1nc2ccccc2s1)c1ccc(F)cc1` the figure was -5.1%; with `CCn1nc(C(=O)O)c(=O)c2cc3c(cc21)OCO3`, 5.7%; with `COc1ccc(CN2CCCC(C(=O)c3ccc(Cl)cc3)C2)cc1Cn1cccn1` (stereo not given), 1.9%. With `CCN1C(=O)C(CC(=O)Nc2ccc(F)cc2)N(Cc2ccco2)C1=S` (stereo not given) the figure was -2.9%; with `COc1ccc(-c2cc(=O)oc3cc(OC(C)C(=O)O)ccc23)cc1` (stereo not given), 0.9%. Under `C[C@]12CCC(=O)C=C1CC[C@@H]1[C@@H]2[C@@H](O)C[C@@]2(C)[C@H]1CC[C@]2(O)C(=O)COC(=O)CCC(=O)O` stands 1.7%. `COc1ccccc1NC(=O)Cn1c(C)cc(=O)c2cccc(OC)c21`: the inhibition is -1.1%. Take `O=C(Cc1cccc2ccccc12)N1CC[C@@]2(O)CCCC[C@H]2C1`: the inhibition was 2.2%.

`COCCn1c(SCCOc2ccccc2)nc2ccccc2c1=O`: the inhibition is 1.6%. Consider `Cc1cccc(C)c1NS(=O)(=O)c1ccc(NC(=O)c2ccc(Cl)c([N+](=O)[O-])c2)cc1`, for which the inhibition was 2.3%. With `CCCC(=O)Nc1ccccc1NC(C)=O` the figure was 1.4%. As to `CC(C)CC1c2[nH]c3ccccc3c2CCN1C(=O)CCC(=O)N(C)C` (stereo not given), the inhibition is 1.9%. Under `CC(C)NC[C@@H](O)c1ccc(O)c(O)c1` stands -3.7%; under `Cc1ccc(C2=NOC(=O)/C2=C\C=C\c2ccccc2)cc1`, 2.1%; under `Cc1cccc(N(C)C(=S)Oc2ccc3ccccc3c2)c1`, -0.1%. With `O=C1OC(c2ccccc2)=C/C1=C/c1cccs1` the figure was 6.4%; with `COc1ccc(-c2cc(=O)oc3c(C)c(O)c(CN(C)C)cc23)cc1`, 11.3%; with `COC(=O)c1cc(Br)c(=O)n(CCc2ccc(O)cc2)c1`, 2.6%. On to `O=c1cc(CN2CCN(c3cccc(Cl)c3)CC2)c2cc(O)c(-c3ccccc3)cc2o1`, for which the inhibition is -1.3%.
